# Hits are enriched below; roughly 1.1% of the tested compounds scored in any of these assays.
# a7 integrin act = qHTS for Activators of Integrin-Mediated Alleviation for Muscular Dystrophy; alpha7betagal myoblasts, beta-gal FDG fluorescence, 48 h; Potency, µM (top dose mostly 38.3 µM), without a hit: at the highest dose activation, usual class: activators; hit rate 0.064% among 350,000;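 also: potency is read from the fitted curve at half-maximal effect; 100% = response of the positive control SU9516; nearly all actives have a fitted effect of over 60% in size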
#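 Alpha7betagal+/- myoblasts (passage 13) were plated 16-24 hr, then exposed to compounds (1:260 dilution of DMSO stock) for 48 hours at 37C. After MPER lysis, β-galactosidase reporter activity was read as FDG fluorescence (ex 480/em 540) after 30 minutes.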
# TrxR1 inh = qHTS Assay for Inhibitors of Mammalian Selenoprotein Thioredoxin Reductase 1 (TrxR1): qHTS. Thioredoxin reductase 1, cytoplasmic (Rattus norvegicus), O89049. recombinant rTrxR1, NADPH fluorescence consumption, selenite substrate. Potency, µM (highest dose often 114 µM), inactives show at the highest dose activity change, negative = inhibition, usual class: inhibitors. hit rate 1% among 390,000. AID 588453, 2011; also: potency is read from the fitted curve at half-maximal effect; nearly all actives have a fitted effect of over 65% in size
# Target sequence (O89049 whole entry, looked up): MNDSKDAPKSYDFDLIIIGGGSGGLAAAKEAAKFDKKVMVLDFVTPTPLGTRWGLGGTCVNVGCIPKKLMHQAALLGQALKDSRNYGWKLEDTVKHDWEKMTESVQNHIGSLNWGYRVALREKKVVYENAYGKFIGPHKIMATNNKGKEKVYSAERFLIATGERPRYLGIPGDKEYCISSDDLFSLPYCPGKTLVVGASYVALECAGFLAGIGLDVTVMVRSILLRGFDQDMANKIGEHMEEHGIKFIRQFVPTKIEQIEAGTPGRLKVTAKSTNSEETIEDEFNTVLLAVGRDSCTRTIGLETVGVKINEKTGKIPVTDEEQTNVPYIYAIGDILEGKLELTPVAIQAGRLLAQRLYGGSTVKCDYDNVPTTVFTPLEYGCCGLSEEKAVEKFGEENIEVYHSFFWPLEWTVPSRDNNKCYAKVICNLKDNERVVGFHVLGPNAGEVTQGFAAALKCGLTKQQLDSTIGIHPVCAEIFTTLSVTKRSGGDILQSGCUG
#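 Rat TrxR1 (90 nM in the dispensed reagent) was pre-reduced with 400 uM NADPH for 5 min at room temperature, then incubated with compound for 15 min. After 400 uM selenite was added, NADPH fluorescence (Ex 340/Em 450 nm) was followed for 8 min.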
# TrxR1 substrate = qHTS Assay for Substrates of Mammalian Selenoprotein Thioredoxin Reductase 1 (TrxR1): qHTS. Potency, µM (titrated, usually from 114 µM), for the others: at the highest dose activity change, negative = substrate turnover. purified TrxR1 substrate turnover, NADPH consumption readout. Thioredoxin reductase 1, cytoplasmic (Rattus norvegicus), O89049. hit rate 0.01% among 390,000; also: potency is read from the fitted curve at half-maximal effect; nearly all actives have a fitted effect of over 50% in size
#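 Rat TrxR1, dispensed at 90 nM, was prereduced with 400 uM NADPH (final) for 5 min at ~22 deg C, then incubated with compound 15 min before 400 uM selenite. A first-read NADPH fluorescence drop versus no-compound background flagged substrates.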
# LDHA block = qHTS assay for inhibitors of human lactate dehydrogenase. purified LDHA, NADH/diaphorase-resazurin fluorescence; stronger effect = lower value. activity change, % (values are at about 110 or 230 µM). hit rate 0.15% among 480,000. AID 1347041, 2019; in the data active = activity change below about -30%; inconclusive = mostly about -25% to -30%;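 also: plate controls were DMSO wells for no effect and wells without enzyme for full effect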
#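 Human LDH5 at 2 nM final in Tris HCl pH 7.4 with 0.06 mM NADH and 0.2 mM pyruvate, reacted 5 minutes at room temperature. Remaining NADH coupled via diaphorase/resazurin; resorufin fluorescence read at 0 and 20 minutes, normalized to enzyme-free and DMSO wells.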
# PI4K2A inh = qHTS for small molecular inhibitors of PI4K2A | Phosphatidylinositol 4-kinase type 2-alpha (Homo sapiens), Q9BTU6 | purified PI4K2A, ADP-Glo luminescence, 1 h; stronger effect = lower value | activity change, negative = inhibition, % at 76.9 µM | hit rate 0.13% among 420,000 | AID 1346378, 2018; in the data active = activity change below about -50%; inconclusive = mostly about -30% to -49%;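 also: -100% = wells without enzyme as full effect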
#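 Compounds are screened against recombinant PI4K2A using PI as substrate and ATP, the latter dispensed at 300 microM. Reactions run one hour at ambient temperature before ADP-Glo detection; full inhibition defined by wells lacking enzyme.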
# GALK inhibitor = qHTS Assay for Inhibitors of Human Galactokinase (GALK); hit rate 0.007% among 270,000; P51570; Purified GALK, Kinase-Glo residual ATP luminescence; Potency, µM (highest dose often 57.5 µM), without a hit: top-dose activity change, negative = inhibition, hits mostly inhibitors; also: potency is read from the fitted curve at half-maximal effect
#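 5 nM enzyme, 35 uM ATP, 100 uM galactose, 20 mM HEPES pH8.0, 5 mM MgCl2; 1 h RT; residual ATP by Kinase-Glo Plus luminescence, qHTS format.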
# Numbers without * were called inactive; u = inconclusive; x = not tested or not shown; [ ] = remark or other dose. Unless noted, calls follow the shape of the dose curve; as a rule, active = well fitted curve in the direction sought with a large enough effect; inconclusive = small, poorly fitted or top-dose-only effect, or another doubt; inactive = no such curve, though single readings can be large; an effect the other way counts as inactive or inconclusive. Unless noted, % is scaled to controls: 0 for no effect and ±100 for the full control effect.
SMILES,a7 integrin act,TrxR1 inh,TrxR1 substrate,LDHA block,PI4K2A inh,GALK inhibitor
N#Cc1ccc(Sc2nc3ccccc3[nH]2)cc1C#N,10µM*,28.6%,10.9%,0.3,-3.2,3.6%
COc1ccccc1C(=O)Nc1c(C)nc(Nc2ccccc2)nc1Nc1ccccc1,x,x,x,4.9,x,x
Cc1n[nH]c(C)c1NC(=O)CN1CCN(S(=O)(=O)c2ccc(C(F)(F)F)cc2)CC1,3.7%,-2.9%,-4.3%,-36.6*,3.7,x
CCCCC(=O)Nc1ccc(C(=O)NNC(=O)c2ccc(C)c(Br)c2)cc1,10.0%,0.9%[57.1 µM],2.7%[57.1 µM],-46.7*,-18.3,0.0%
CCCOC(=O)N1CCN(/[N+]([O-])=N/Oc2ccc([N+](=O)[O-])cc2[N+](=O)[O-])CC1,x,11.2µM*,-11.0%,x,x,x
CCOC(=O)c1c(N2C(=O)C=CC2=O)sc(C)c1C,-65.8%,2.24µM*,5.9%,-1.8,1.9,0.0%
COc1ccc(C(=O)CSc2nnc(-c3ccco3)c(-c3ccco3)n2)cc1,22.7%,8.91µM*,-8.5%,-0.2,-29.6,1.2%
O=C(Nc1nccs1)c1ccc(Br)o1,-6.7%,-5.4%,9.1%[57.1 µM],-0.2,-0.5,-2.2%
O=C(Nc1ccc2oc(-c3cccnc3)nc2c1)c1ccccc1I,x,x,x,6.9,x,x
COc1ccc(Nc2nc(-c3ccc4c(c3)CCC(=O)N4)cs2)cc1,x,x,x,2.8,x,x
Cc1cccc(NC2=NS(=O)(=O)c3ccccc32)c1C,x,x,x,4.5,x,x
O=C(/C=C/c1ccccc1)Nc1cccnc1Cl,u,13.7%[57.1 µM],-8.0%,-2.3,-2.1,-3.4%
CCN1CCc2c(OCC(=O)N3N=C(c4cccs4)CC3c3ccc(F)cc3)cccc2C1=O (stereo unspecified),-9.0%,11.5%,32.8%,-0.1,-5.1,-0.2%
COC(C/C=C/C(=O)[C@H](C)OCc1ccccc1)OC,-27.4%,44.7µM*,-8.1%,-5.5,16.9,x
Cc1ccc(C)c(NC(=S)N2CCN(c3ccccn3)CC2)c1,11.0%,29.3%,7.1%,-4.1,-2.3,0.0%
Cc1cc(NC(=O)CS(=O)(=O)c2ccc(C(C)(C)C)cc2)no1,x,x,x,-1.9,x,x
O=C(/C=C/c1ccc(O)cc1)c1ccc(-c2ccccc2)cc1,x,x,x,14.9,x,x
N#Cc1ccc(/C=C/c2nc3c(ccc4ccccc43)s2)cc1,x,x,x,6.2,x,x
O=C1CCCC2=C1C(c1ccccc1F)n1nnnc1N2 (stereo unspecified),x,x,x,-0.3,x,x
OCc1ccc(-c2nc3ccccc3s2)o1,x,x,x,-1.6,x,x
COc1ccccc1N1CCN(C(=O)CCC(=O)N2CCN(c3ccccc3OC)CC2)CC1,35.7%,22.5%,4.6%,-5.0,-1.5,7.2%
S=c1sc2c(Cl)ncnc2n1-c1ccccc1,-70.0%,15.8µM*,-3.6%,0.5,1.7,-4.0%
Cc1cc(C)cc(NC(=O)c2cc(C)nc3c2c(C)nn3-c2ccccc2)c1,x,79.4µM*,41.5%,-1.0,2.3,x
COc1ccc(NC(=O)c2c(-n3cnnn3)sc(C)c2C)cc1Cl,x,x,x,0.4,x,x
O=C(N/N=C/c1ccc([N+](=O)[O-])o1)c1cc2ccccc2o1,-58.5%,-7.6%,0.5%,-69.9*,-4.1,x
SMILES,a7 integrin act,TrxR1 inh,TrxR1 substrate,LDHA block,PI4K2A inh,GALK inhibitor
COc1ccc(N/C(=C/[N+](=O)[O-])SC)cc1,-11.3%,7.08µM*,3.0%[57.1 µM],-12.1,1.0,10.7%
CC(C)(C)C(=O)/C(=C/c1ccncc1)n1cncn1,-15.3%,17.8µM*,10.9%,-1.8,-10.0,-1.5%
COc1ccc(/C=C2\C(=O)N(c3c(Cl)cc(Cl)cc3Cl)N=C2NC(=O)c2cccc([N+](=O)[O-])c2)cc1,13.5%,4.47µM*,-14.5%,-7.9,-14.7,-0.2%
CCN1CCN(c2ccc(C(=O)OC)cc2NC(=O)COc2ccc(C(C)(C)C)cc2)CC1,x,x,x,-5.6,x,x
CC(=O)Oc1ccccc1C(=O)C=Cc1cccc([N+](=O)[O-])c1,-44.2%,25.1µM*,-4.4%,-7.0,20.5,x
CC(C)C(=O)Nc1cc2c(cc1Sc1ccccc1Cl)n(C)c(=O)n2C,x,x,x,17.9,x,x
O=c1c2ccccc2cnn1-c1nc2ccccc2[nH]1,0.0%,10.1%,15.0%,-2.1,-72.8*,24.2%
O=C(CSc1nnc2[nH]c(=O)cc(-c3ccccc3)n12)Nc1cc(C(F)(F)F)ccc1Cl,x,12.8%[57.1 µM],17.7%[57.1 µM],-10.6,-2.4,x
Cc1cc(C)c2oc(-c3cc(NC(=O)C(C)(C)C)ccc3O)nc2c1,x,x,x,1.6,x,x
CCOC(=O)C1=C(C)NC(=S)NC1c1ccco1 (stereo unspecified),-15.8%,50.1µM*,-4.6%,3.7,-10.6,7.4%
COc1cccc(Nc2nc(-c3ccc(CC(=O)N4CCOCC4)s3)cs2)c1,x,x,x,0.5,x,x
N#C/C(=C\c1coc2ccc(O)cc2c1=O)C(=O)Nc1nc2ccccc2s1,-3.2%,14.1µM*,-2.6%,1.0,-7.8,u
NS(=O)(=O)c1ccc(Nc2c([N+](=O)[O-])cncc2[N+](=O)[O-])cc1,-15.2%,6.5%,-3.1%,-33.5*,-1.5,0.8%
CCc1ccc(NC(=O)c2nc(S(=O)(=O)Cc3ccccc3)ncc2Cl)cc1,x,x,x,x,x,3.6%
C=CCNC1=C(Cl)C(=O)N(c2ccccc2Cl)C1=O,-30.6%,25.1µM*,-6.5%,-1.5,1.4,-1.4%
CCCNc1c(NC(=O)Nc2ccccc2OCC)c(=O)oc2ccccc12,x,x,x,-30.0*,x,x
Cc1ccc2nc(-c3ccc(NC(=O)C4CCC(C)(C(=O)O)C4(C)C)cc3)sc2c1 (stereo unspecified),x,x,x,2.5,x,x
C/C=C1\COC(C(=O)NC)(C(F)(F)F)C=C1C=C1CCCCC1 (stereo unspecified),x,1.41µM*,0.5%,x,x,x
Cc1ccc(C(=O)/C=C\C(=O)c2ccc(C)cc2)cc1,11.9%,5.01µM*,6.5%,-2.9,8.8,1.6%
COc1ccc(-c2nc3ccc(NC(C)=O)cc3c(=O)n2Cc2ccccc2)cc1COc1ccc(NC(C)=O)cc1,x,20µM*,4.4%,22.8,x,x
COC(=O)c1ccc(C2C(C#N)=C(N)Oc3cc(N)ccc32)cc1 (stereo unspecified),-27.9%,1.2%,-1.8%,2.2,-1.5,3.4%
Cc1ccc(Cn2c(=S)[nH]c3ccc(N4CCOCC4)cc3c2=O)o1,-57.1%,4.47µM*,4.8%,43.0,-23.9,-1.2%

# Source: PubChem BioAssay
